Data reported in the supplement of paper PMC10849652.
About 8,800 targets were measured; listed, in parts, are those with a hit and a random draw of the rest. About 0.5% of all pairs of compound and target were hits. A number with no mark means an inactive call.

Tests used:
Experiment in all cases: log2 fold change, soluble protein after heating vs DMSO (PISA); higher = thermal stabilisation; K562 lysate, 10 uM; active = over 0.2 and 3.5 SD of the protein, either way, in both replicates (recomputed)
lapatinib = compound: CS(=O)(=O)CCNCc1ccc(-c2ccc3ncnc(Nc4ccc(OCc5cccc(F)c5)c(Cl)c4)c3c2)o1 [lapatinib]
In short: (§1)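 Values give the log-two fold change in thermal stability against solvent controls, from duplicates. Crude K562 extract at 1 mg/mL protein, made by dounce homogenisation in PBS pH 7.4 with 1 mM MgCl2, was treated with 10 μM compound for 30 min. After 3 min heating across 48°C-58°C, aliquots were pooled, adjusted to 0.5% NP-40 at 4°C and centrifuged at 21,000xg for 90 min. The supernatant was measured by TMTpro 16plex LC-MS/MS with channel sums equalised.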

pictilisib = compound: CS(=O)(=O)N1CCN(Cc2cc3nc(-c4cccc5[nH]ncc45)nc(N4CCOCC4)c3s2)CC1 [pictilisib]
In short: as §1

crizotinib = compound: C[C@@H](Oc1cc(-c2cnn(C3CCNCC3)c2)cnc1N)c1c(Cl)ccc(F)c1Cl [crizotinib]
In short: as §1

[1] = compound: C[C@H](C1=CC=C(C=C1)C(=O)NC2=C3C=CNC3=NC=C2)N
In short: as §1

duvelisib = compound: C[C@H](Nc1ncnc2nc[nH]c12)c1cc2cccc(Cl)c2c(=O)n1-c1ccccc1 [duvelisib]
In short: as §1

gandotinib = compound: Cc1cc(Nc2cc(CN3CCOCC3)c3nc(C)c(Cc4ccc(Cl)cc4F)n3n2)n[nH]1 [gandotinib]
In short: as §1

tozasertib = compound: Cc1cc(Nc2cc(N3CCN(C)CC3)nc(Sc3ccc(NC(=O)C4CC4)cc3)n2)n[nH]1 [tozasertib]
In short: as §1

doramapimod = compound: Cc1ccc(-n2nc(C(C)(C)C)cc2NC(=O)Nc2ccc(OCCN3CCOCC3)c3ccccc23)cc1 [doramapimod]
In short: as §1

bafetinib = compound: Cc1ccc(NC(=O)c2ccc(CN3CC[C@H](N(C)C)C3)c(C(F)(F)F)c2)cc1Nc1nccc(-c2cncnc2)n1 [bafetinib]
In short: as §1

[2] = compound: Cc1cccc(CC(=O)N2CCc3c2ccc(-c2cn(C)c4ncnc(N)c24)c3F)n1
In short: as §1

dasatinib = compound: Cc1nc(Nc2ncc(C(=O)Nc3c(C)cccc3Cl)s2)cc(N2CCN(CCO)CC2)n1 [dasatinib]
In short: as §1

[3] = compound: Cn1cc(-c2ccc3c(c2)CCN3C(=O)Cc2cccc(C(F)(F)F)c2)c2c(N)ncnc21
In short: as §1

quisinostat = compound: Cn1cc(CNCC2CCN(c3ncc(C(=O)NO)cn3)CC2)c2ccccc21 [quisinostat]
In short: as §1

[4] = compound: NC(=O)Nc1cc(-c2cccc(F)c2)sc1C(=O)N[C@H]1CCCNC1
In short: as §1

[5] = compound: NC(=O)c1cnc(N[C@@H]2CCCC[C@@H]2N)nc1Nc1cccc(-n2nccn2)c1
In short: as §1

[6] = compound: NC1(c2ccc(-c3nc4ccn5c(=O)[nH]nc5c4cc3-c3ccccc3)cc2)CCC1
In short: as §1

nilotinib = compound: Cc1cn(-c2cc(NC(=O)c3ccc(C)c(Nc4nccc(-c5cccnc5)n4)c3)cc(C(F)(F)F)c2)cn1 [nilotinib]
In short: as §1

[7] = compound: Cc1nc(Nc2n[nH]c3c2CN(C(=O)N[C@H](CN(C)C)c2ccccc2)C3(C)C)c2sccc2n1
In short: as §1

[8] = compound: Cc1ncc(-c2ccnc(Nc3ccc(S(C)(=O)=O)cc3)n2)n1C(C)C
In short: as §1

tipifarnib = compound: Cn1cncc1[C@@](N)(c1ccc(Cl)cc1)c1ccc2c(c1)c(-c1cccc(Cl)c1)cc(=O)n2C [tipifarnib]
In short: as §1

UniProt Q9Y6I7, sequence (Q9Y6I7 whole entry, looked up): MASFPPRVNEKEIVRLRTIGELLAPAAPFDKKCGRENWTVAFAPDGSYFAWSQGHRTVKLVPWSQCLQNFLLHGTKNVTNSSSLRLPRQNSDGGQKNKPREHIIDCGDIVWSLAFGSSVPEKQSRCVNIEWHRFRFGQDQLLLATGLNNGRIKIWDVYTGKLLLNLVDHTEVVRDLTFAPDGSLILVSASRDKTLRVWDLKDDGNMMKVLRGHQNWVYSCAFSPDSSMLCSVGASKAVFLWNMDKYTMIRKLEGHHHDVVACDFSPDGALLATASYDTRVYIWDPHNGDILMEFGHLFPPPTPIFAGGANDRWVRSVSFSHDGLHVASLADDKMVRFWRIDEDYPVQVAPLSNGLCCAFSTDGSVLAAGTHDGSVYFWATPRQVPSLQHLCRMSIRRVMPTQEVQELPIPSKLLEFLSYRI
UniProt Q15072, sequence (Q15072 whole entry, looked up): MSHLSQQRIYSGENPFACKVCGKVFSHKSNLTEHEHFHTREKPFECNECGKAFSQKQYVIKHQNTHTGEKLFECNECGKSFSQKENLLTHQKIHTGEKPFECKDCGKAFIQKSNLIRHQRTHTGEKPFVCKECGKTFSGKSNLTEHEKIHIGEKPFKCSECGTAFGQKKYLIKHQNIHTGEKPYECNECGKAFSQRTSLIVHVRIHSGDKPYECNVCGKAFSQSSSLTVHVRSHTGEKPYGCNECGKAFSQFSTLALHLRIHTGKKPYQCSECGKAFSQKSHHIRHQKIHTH
UniProt A7E2V4, sequence (A7E2V4 whole entry, looked up): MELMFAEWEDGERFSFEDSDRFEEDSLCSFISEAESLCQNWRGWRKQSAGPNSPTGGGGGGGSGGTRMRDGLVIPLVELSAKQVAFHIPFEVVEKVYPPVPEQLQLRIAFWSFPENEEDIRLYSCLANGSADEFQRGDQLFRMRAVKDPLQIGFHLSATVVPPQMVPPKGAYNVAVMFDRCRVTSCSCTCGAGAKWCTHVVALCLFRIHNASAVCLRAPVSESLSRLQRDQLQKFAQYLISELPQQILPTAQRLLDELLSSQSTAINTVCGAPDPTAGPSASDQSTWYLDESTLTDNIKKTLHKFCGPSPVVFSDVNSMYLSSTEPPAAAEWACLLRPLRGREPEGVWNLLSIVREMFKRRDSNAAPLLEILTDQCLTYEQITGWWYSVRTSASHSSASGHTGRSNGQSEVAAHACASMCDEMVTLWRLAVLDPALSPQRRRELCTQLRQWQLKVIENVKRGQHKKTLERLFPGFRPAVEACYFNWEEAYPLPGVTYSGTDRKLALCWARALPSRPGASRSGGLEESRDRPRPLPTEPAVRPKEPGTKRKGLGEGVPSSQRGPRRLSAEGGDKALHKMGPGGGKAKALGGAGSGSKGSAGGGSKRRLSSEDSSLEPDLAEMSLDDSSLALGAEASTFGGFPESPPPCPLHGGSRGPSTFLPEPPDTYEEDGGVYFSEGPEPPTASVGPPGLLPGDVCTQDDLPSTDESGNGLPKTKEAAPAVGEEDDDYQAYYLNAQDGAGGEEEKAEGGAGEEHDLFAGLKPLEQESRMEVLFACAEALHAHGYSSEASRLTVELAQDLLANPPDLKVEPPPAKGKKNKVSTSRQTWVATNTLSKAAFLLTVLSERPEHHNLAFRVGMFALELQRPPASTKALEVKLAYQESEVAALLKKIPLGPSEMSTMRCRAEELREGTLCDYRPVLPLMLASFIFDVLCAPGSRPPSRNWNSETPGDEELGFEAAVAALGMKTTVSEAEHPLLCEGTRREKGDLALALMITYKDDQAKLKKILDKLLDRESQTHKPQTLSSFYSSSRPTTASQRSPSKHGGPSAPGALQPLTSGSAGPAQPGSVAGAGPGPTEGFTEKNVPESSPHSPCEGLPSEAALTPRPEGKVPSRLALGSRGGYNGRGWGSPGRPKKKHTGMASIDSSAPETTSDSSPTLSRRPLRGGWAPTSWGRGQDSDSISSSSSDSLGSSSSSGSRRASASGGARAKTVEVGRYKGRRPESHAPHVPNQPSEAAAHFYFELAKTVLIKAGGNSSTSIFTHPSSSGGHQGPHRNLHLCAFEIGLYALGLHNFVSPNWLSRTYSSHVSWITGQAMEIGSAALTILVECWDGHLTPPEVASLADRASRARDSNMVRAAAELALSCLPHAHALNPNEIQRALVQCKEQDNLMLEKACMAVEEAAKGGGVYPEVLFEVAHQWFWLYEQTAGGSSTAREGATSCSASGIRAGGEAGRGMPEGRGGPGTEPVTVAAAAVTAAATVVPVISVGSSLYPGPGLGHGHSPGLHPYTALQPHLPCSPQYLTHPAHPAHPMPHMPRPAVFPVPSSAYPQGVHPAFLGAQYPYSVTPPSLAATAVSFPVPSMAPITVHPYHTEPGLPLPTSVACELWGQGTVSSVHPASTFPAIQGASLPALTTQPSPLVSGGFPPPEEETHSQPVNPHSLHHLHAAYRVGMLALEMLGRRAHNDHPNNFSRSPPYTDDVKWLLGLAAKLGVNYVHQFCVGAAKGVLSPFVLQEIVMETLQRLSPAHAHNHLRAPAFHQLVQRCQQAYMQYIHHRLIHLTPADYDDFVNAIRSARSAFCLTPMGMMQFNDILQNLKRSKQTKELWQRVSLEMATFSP
UniProt Q8TCY9, sequence (Q8TCY9 whole entry, looked up): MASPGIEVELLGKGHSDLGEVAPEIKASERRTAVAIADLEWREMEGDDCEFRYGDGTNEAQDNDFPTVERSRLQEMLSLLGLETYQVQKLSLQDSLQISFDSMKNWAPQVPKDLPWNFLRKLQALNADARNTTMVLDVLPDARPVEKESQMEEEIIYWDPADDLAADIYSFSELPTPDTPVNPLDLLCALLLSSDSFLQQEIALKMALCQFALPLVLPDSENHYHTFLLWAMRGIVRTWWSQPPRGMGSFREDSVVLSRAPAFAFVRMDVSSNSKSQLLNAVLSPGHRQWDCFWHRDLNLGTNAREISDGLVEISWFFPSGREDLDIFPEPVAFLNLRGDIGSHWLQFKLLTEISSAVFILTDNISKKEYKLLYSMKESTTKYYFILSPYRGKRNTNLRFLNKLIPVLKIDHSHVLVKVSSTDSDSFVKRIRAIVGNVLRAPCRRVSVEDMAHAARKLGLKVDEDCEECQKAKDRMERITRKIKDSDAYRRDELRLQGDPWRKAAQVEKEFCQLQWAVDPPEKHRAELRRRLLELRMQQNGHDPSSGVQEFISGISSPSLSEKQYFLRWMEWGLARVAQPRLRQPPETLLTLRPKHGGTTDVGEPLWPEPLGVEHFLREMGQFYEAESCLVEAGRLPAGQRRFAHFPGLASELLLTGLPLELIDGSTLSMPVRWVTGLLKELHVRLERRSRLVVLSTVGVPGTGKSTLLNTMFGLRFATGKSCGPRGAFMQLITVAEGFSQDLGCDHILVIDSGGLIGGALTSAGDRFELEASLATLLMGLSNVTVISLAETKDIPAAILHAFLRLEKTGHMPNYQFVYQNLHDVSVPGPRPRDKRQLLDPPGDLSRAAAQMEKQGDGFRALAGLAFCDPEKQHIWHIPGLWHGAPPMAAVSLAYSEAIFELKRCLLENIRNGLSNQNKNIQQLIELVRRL
UniProt Q9Y4P8, sequence (Q9Y4P8 whole entry, looked up): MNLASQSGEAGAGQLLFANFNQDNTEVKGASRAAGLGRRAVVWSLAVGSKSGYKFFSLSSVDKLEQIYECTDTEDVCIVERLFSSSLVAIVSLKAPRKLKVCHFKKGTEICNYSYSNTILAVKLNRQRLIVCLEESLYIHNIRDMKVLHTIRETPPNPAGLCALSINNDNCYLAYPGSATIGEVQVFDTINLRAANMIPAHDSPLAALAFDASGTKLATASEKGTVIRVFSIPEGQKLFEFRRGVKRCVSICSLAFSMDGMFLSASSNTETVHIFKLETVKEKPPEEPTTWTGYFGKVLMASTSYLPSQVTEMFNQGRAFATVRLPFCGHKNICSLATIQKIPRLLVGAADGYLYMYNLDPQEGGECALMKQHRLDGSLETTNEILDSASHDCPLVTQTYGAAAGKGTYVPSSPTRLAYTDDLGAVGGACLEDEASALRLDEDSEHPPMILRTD
UniProt Q9Y2D9, sequence (Q9Y2D9 whole entry, looked up): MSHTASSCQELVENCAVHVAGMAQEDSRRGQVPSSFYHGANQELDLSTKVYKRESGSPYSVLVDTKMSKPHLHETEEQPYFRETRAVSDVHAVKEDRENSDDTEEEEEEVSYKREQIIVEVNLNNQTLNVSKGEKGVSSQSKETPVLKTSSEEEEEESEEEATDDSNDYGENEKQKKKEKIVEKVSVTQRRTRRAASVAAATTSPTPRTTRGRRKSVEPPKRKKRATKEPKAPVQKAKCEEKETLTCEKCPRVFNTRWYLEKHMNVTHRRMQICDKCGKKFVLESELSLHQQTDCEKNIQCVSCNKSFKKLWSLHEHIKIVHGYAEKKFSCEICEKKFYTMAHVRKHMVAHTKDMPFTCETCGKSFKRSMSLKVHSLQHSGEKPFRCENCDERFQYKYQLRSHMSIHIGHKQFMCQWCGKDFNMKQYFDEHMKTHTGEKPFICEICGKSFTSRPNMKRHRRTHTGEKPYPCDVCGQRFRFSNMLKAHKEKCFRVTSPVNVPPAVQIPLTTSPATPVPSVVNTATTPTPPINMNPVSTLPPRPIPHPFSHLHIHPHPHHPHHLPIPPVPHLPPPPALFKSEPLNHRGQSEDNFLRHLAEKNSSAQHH
UniProt Q9UPT9, sequence (Q9UPT9 whole entry, looked up): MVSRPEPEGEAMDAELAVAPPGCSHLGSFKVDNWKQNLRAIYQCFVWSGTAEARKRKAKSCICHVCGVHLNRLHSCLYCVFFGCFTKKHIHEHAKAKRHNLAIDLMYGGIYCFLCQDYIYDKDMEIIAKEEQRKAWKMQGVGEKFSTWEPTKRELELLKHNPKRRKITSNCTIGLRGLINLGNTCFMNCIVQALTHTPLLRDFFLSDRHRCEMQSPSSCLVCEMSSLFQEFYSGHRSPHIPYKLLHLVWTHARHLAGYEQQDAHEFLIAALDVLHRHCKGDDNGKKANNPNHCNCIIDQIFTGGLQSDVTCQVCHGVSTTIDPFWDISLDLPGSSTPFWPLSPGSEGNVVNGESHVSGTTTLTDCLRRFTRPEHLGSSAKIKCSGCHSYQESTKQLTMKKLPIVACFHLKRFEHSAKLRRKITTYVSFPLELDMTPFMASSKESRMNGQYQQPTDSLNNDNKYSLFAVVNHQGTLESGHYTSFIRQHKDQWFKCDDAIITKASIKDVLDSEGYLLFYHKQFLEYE

| Target | log2 fold change (lapatinib) | log2 fold change (pictilisib) | log2 fold change (crizotinib) | log2 fold change [1] | log2 fold change (duvelisib) | log2 fold change (gandotinib) | log2 fold change (tozasertib) | log2 fold change (doramapimod) | log2 fold change (bafetinib) | log2 fold change [2] | log2 fold change (dasatinib) | log2 fold change [3] | log2 fold change (quisinostat) | log2 fold change [4] | log2 fold change [5] | log2 fold change [6] | log2 fold change (nilotinib) | log2 fold change [7] | log2 fold change [8] | log2 fold change (tipifarnib) |
| --- | --- | --- | --- | --- | --- | --- | --- | --- | --- | --- | --- | --- | --- | --- | --- | --- | --- | --- | --- | --- |
| ULK3 isoform 4 (UniProt Q6PHR2) | 0.059 | -0.008 | -0.088 | 0.113 | 0.065 | -0.08 | 0.059 | -0.15 | 0.041 | 0.354 | 0.035 | -0.181 | -0.11 | 0.296 | 0.133 | -0.157 | – | – | – | – |
| ZSWIM8 isoform 4 (UniProt A7E2V4) | – | -0.253 | 0.027 | -0.027 | -0.145 | -0.153 | 0.169 | -0.084 | -0.257 | 0.205 | 0.085 | 0.042 | -0.051 | 0.067 | – | -0.112 | -0.009 | 0.129 | 0.07 | -0.065 |
| WIPI2 isoform 6 (UniProt Q9Y4P8) | – | -0.102 | – | 0.025 | – | 0.181 | – | – | -0.013 | -0.089 | – | – | – | – | – | – | – | – | – | – |
| VASN (UniProt Q6EMK4) | – | – | – | – | -0.119 | – | 0.08 | – | – | – | 0.081 | 0.027 | – | – | – | -0.059 | – | – | – | – |
| USP22 (UniProt Q9UPT9) | – | 0.001 | -0.072 | 0.004 | -0.006 | -0.148 | 0.036 | -0.029 | -0.032 | 0.019 | 0.022 | 0.028 | -0.065 | 0.004 | – | -0.012 | -0.032 | 0.002 | 0.037 | -0.028 |
| XPOT (UniProt O43592) | -0.033 | 0.013 | -0.051 | -0.044 | 0.022 | -0.086 | -0.007 | 0 | -0.04 | 0.057 | -0.064 | -0.004 | -0.056 | 0.037 | 0.003 | -0.001 | -0.011 | -0.017 | 0 | 0.005 |
| ZNF644 (UniProt Q9H582) | – | -0.133 | -0.026 | 0.04 | -0.069 | -0.015 | 0.015 | 0.037 | -0.165 | 0.086 | 0.066 | -0.061 | -0.026 | 0.058 | – | -0.167 | -0.062 | 0.153 | 0.017 | -0.012 |
| ZNF593 (UniProt O00488) | -0.114 | 0.078 | 0.113 | -0.087 | 0.089 | 0.016 | 0.047 | 0.033 | 0.059 | 0.045 | 0.125 | -0.042 | 0.02 | 0.063 | 0.295 | 0.03 | – | – | – | – |
| ZNF652 (UniProt Q9Y2D9) | – | – | -0.007 | – | – | – | – | 0 | – | – | – | – | 0 | -0.036 | – | – | – | – | – | – |
| ZNF845 (UniProt Q96IR2) | 0.012 | -0.013 | 0.018 | -0.069 | -0.023 | 0.015 | – | 0.16 | -0.031 | 0.017 | -0.038 | 0.021 | -0.033 | 0.122 | 0.016 | 0.163 | 0 | 0.087 | -0.053 | -0.006 |
| URGCP (UniProt Q8TCY9) | – | -0.025 | – | – | 0.158 | – | – | – | -0.137 | – | -0.204 | -0.145 | – | – | – | – | 0.028 | 0.079 | -0.04 | -0.008 |
| ZSCAN26 (UniProt Q16670) | – | – | -0.025 | – | – | – | – | 0.102 | – | – | – | – | 0.169 | -0.093 | – | – | – | – | – | – |
| YBEY (UniProt P58557) | – | – | – | – | 0.049 | – | 0.035 | – | – | – | 0.067 | -0.083 | – | – | – | 0.044 | – | – | – | – |
| ZKSCAN8 (UniProt Q15776) | 0.08 | – | -0.151 | – | 0.068 | – | -0.014 | 0.082 | – | – | -0.096 | 0.026 | -0.134 | 0.005 | -0.029 | -0.064 | 0.05 | 0.015 | -0.03 | 0.101 |
| WAS (UniProt P42768) | – | -0.027 | – | -0.16 | -0.194 | -0.057 | -0.127 | – | -0.065 | 0.103 | 0.095 | 0.129 | – | – | – | 0.025 | 0.636 (active) | -0.102 | 0.318 | -0.064 |
| VPS72 (UniProt Q15906) | 0.025 | – | 0.005 | -0.099 | 0.001 | 0.031 | 0.059 | -0.023 | – | 0.136 | -0.054 | 0.073 | 0.005 | 0.05 | -0.03 | -0.036 | 0.029 | 0.032 | 0.05 | 0.088 |
| WAC isoform 5 (UniProt Q9BTA9) | – | – | – | – | 0.226 | – | – | – | – | – | -0.336 | 0.254 | – | – | – | -0.129 | – | – | – | – |
| ZNF146 (UniProt Q15072) | – | – | – | – | -0.018 | – | – | – | – | – | -0.028 | 0.188 | – | – | – | – | – | – | – | – |
| UTRN isoform 2 (UniProt P46939) | – | 0.01 | – | -0.009 | – | 0.04 | -0.077 | – | -0.175 | -0.018 | – | – | – | – | – | 0.21 | – | – | – | – |
| UNC13A (UniProt Q9UPW8) | – | – | – | -1.52 | – | 0.331 | – | – | – | 0.481 | – | – | – | – | – | -0.048 | 0.114 | 0.046 | 0.165 | 0.064 |
| WSB1 (UniProt Q9Y6I7) | – | – | – | 0.12 | -0.137 | -1.11 (active) | – | – | – | -0.674 | -0.194 | 0.012 | – | – | – | – | – | – | – | – |
| XPOT (UniProt F5GYW6) | -0.115 | – | – | – | – | – | – | – | – | – | – | – | – | – | -0.192 | – | – | – | – | – |
| ZYG11A (UniProt Q6WRX3) | -0.301 | 0.031 | – | -0.306 | – | 0.192 | – | – | -0.378 | 0.323 | – | – | – | – | 0.085 | -0.068 | 0.151 | -0.077 | -0.227 | -0.124 |
